The results in this text go back to PubChem BioAssay (Tox21).

SMILES strings stand for the structures. Results filed as inconclusive are left out. A call without a number means that no potency is given here. Active and inactive are the calls of the source. The call rests on the fitted dose curve; in most records, active means well fitted inhibition curve with a large enough effect in the repeat runs; inconclusive means weak or mixed curves; inactive means no such curve, though single readings can be large or run the other way.
Potency means the concentration at half of the fitted maximal effect.

This assay is described as follows: qHTS assay to identify small molecule antagonists of the estrogen related receptor (ERR) signaling pathway (AID 1224819; further: nearly all actives have a fitted effect of over 50% in size). Conditions: ERR reporter cell line, luciferase inhibition; series mostly up to 46.1 µM. An excerpt:
National Center for Advancing Translational Sciences [NCATS]
NIH Chemical Genomics Center [NCGC]
U.S. Environmental Protection Agency [EPA]
National Institutes of Environmental Health Sciences [NIEHS]
National Toxicology Program [NTP]
U.S. Food and Drug Administration [FDA]
Estrogen related receptors (ERRs), the first orphan nuclear receptors discovered, play an important role in the control of cellular energy metabolism. ERRs are required for high-energy production in response to the environmental challenges. ERR-alpha was also identified as an adverse marker for breast cancer progression; ERR-alpha-positive tumors have a poor prognosis. To screen and to identify environmental compounds that perturb the ERR signaling pathways could provide valuable information for potential therapeutic or preventive measures in the treatment of metabolic disease. For identifying ERR antagonists, ERR cell line (provided by NTP) has been used to screen LOPAC library.
Tox21 Assay Protocol Summary:
The ERR cells were dispensed at 2,000 cells/5 ul/well in 1536-well white plates using a Multidrop dispenser. After the assay plates were incubated at a 37 C/5% CO2 incubator for 6 hours, 23 nL of compounds dissolved in DMSO, positive and negative controls or DMSO only was transferred to the assay plate by a pin tool. The plates were incubated at 37 C for 18 hours. 4 ul/well of One-Glo reagent was added into the assay plates using a Flying Reagent Dispenser. After 30 min incubation at room temperature, the luminescence intensity in the plates was measured using a ViewLux plate reader.
Background: In qHTS, concentration-response curves come from the screen itself.
As to `CN(N=O)c1ccc(O)c(O)c1`, the Potency entry was “inactive”.

Consider `CN1CCC(c2c[nH]c3ccc(O)cc23)CC1`, for which the Potency result is “inactive”.

For `Cc1sc2ccccc2c1CC1=NCCN1`, the Potency entry is “inactive”.

As to `O=S1(=O)N(CCN2CC=C(c3c[nH]c4cc(F)ccc34)CC2)c2cccc3c2N1CCC3`, the Potency was 16200 nM (active).

As to `S=C(NC1CCCCC1)N1CCC(c2cnc[nH]2)CC1`, the Potency result was “inactive”.

As to `CCN(CC)c1ncnc2c1ncn2[C@@H]1O[C@H](COP(=O)(O)OP(=O)(O)C(Br)(Br)P(=O)(O)O)[C@@H](O)[C@H]1O`, the Potency result was “inactive”.

With `CNc1ccc2oc(C[C@H]3O[C@@]4(CC[C@H]3C)O[C@H]([C@H](C)C(=O)c3ccc[nH]3)[C@H](C)C[C@H]4C)nc2c1C(=O)O`, the Potency was 2370 nM (active).

`COc1ccc2[nH]cc(CCN)c2c1`: the Potency result was “inactive”.

With `CCCN1CCC[C@H](c2cccc(O)c2)C1`, the Potency entry was “inactive”.

On to `CN1CC[C@@]2(C)c3cc(OC(=O)Nc4ccccc4)ccc3N(C)[C@@H]12`, for which the Potency entry was “inactive”.

On to `CC(N)[C@H](O)c1ccc(O)c(O)c1` (stereo not given in full), for which the Potency entry is “inactive”.

With `COc1cc(C(O)CN)ccc1O` (stereo not given), the Potency result is “inactive”.

With `CC[C@@]1(O)C(=O)OCc2c1cc1n(c2=O)Cc2cc3ccccc3nc2-1`, the Potency was 123 nM (active).

`C[C@H](N)CN1CCc2ccc(Br)cc21`: the Potency result was “inactive”.

Turning to `CCN1C[C@@]2(COC)C3[C@@H](OC)C4[C@H]1C3([C@@H]1C[C@@]3(O)[C@H](OC(=O)c5ccccc5)[C@@H]1[C@]4(OC(C)=O)[C@@H](O)[C@@H]3OC)[C@H](OC)C[C@H]2O`, the Potency result was “inactive”.

As to `C[C@@H](N)Cc1cnc[nH]1`, the Potency result is “inactive”.

On to `C[N+](C)(C)CC#CCOC(=O)Nc1cccc(Cl)c1`, for which the Potency result was “inactive”.

Consider `O=[N+]([O-])c1cc(O)c(O)c([N+](=O)[O-])c1`, for which the Potency result was “inactive”.

Regarding `C#CCN[C@H](C)Cc1ccccc1`, the Potency result is “inactive”.

Turning to `CC(C)(C)c1cc(C=C(C#N)C#N)cc(C(C)(C)C)c1O`, the Potency was 276 nM (active).

Consider `CN(N=O)c1cc(O)ccc1O`, for which the Potency entry was “inactive”.

Consider `CNCCc1ccc(O)c(O)c1`, for which the Potency entry is “inactive”.

On to `NC(CCP(=O)(O)O)C(=O)O` (stereo not given), for which the Potency entry is “inactive”.

Consider `CC(N)c1cccc(Cl)c1Cl` (stereo not given), for which the Potency result is “inactive”.

Take `CC(C)[C@H]1CN[C@H](C(=O)O)[C@H]1CC(=O)O`: the Potency entry was “inactive”.

For `COc1ccc2[nH]c3c(c2c1)CCNC3`, the Potency entry was “inactive”.

Take `O=C(N[C@H]1CN2CCC1CC2)c1ccc(Cl)cc1`: the Potency result is “inactive”.

Regarding `C#CCOC(=O)C1=CCCN(C)C1`, the Potency entry is “inactive”.

As for `CCCN(CCC)[C@H]1CCc2c(F)ccc(O)c2C1`, the Potency entry was “inactive”.

As to `C[N+](C)(C)CCOC(=O)CBr`, the Potency entry is “inactive”.

Turning to `CCCn1c(=O)c2[nH]c(C3CCCC3)nc2n(CCCOC(=O)c2ccc(S(=O)(=O)F)cc2)c1=O`, the Potency result was “inactive”.

Consider `CC(C)NC(C)Cc1ccc(I)cc1` (stereo not given), for which the Potency entry was “inactive”.

For the compound `CCCCc1ccc(C(=O)O)nc1`, the Potency result is “inactive”.

With `CC(C)CC(NP(=O)(O)O[C@@H]1O[C@@H](C)[C@H](O)[C@@H](O)[C@H]1O)C(=O)NC(Cc1c[nH]c2ccccc12)C(=O)O` (stereo not given in full), the Potency result was “inactive”.

As to `O=C(O)Cc1cnc[nH]1`, the Potency result is “inactive”.

Turning to `COc1ccc(OC)c(C(O)C(C)N)c1` (stereo not given), the Potency entry was “inactive”.

Regarding `CN1CCc2cccc(Cl)c2CC1`, the Potency result was “inactive”.

Regarding `CN(C(=O)Cc1ccc(Cl)c(Cl)c1)C(CN1CCCC1)c1cccc(OCC(=O)O)c1` (stereo not given), the Potency entry was “inactive”.

Take `CP(=O)(O)C1=CCNCC1`: the Potency result was “inactive”.

`CCCCCCCCCCCCCC(=O)O[C@@H]1[C@@H](C)[C@@]2(O)[C@@H](C=C(CO)C[C@@]3(O)C(=O)C(C)=C[C@@H]23)C2C(C)(C)[C@@]21OC(C)=O` (stereo not given in full): the Potency result is “inactive”.
